Laboratory results from PubChem BioAssay (EPA / NIEHS).
Inconclusive results are not listed. Activity calls are given as the source filed them. Rule for the calls, unless noted: active = hit-call score of the fitted dose curve at least 0.9, where 1 is the maximum; inactive = score below 0.9.

Experiments:
[1] = target: Oxysterols receptor LXR-alpha (Homo sapiens) (UniProt Q13133); assay: ATG_LXRa_TRANS: Attagene TRANS-FACTORIAL HepG2 Assay for human Liver X Receptor alpha (LXRa) (AID 2282980; active = hit-call score of the fitted dose curve at least 0.9, where 1 is the maximum); settings: HepG2 Attagene TRANS reporter, LXRa transactivation
Oxysterols receptor LXR-alpha (Homo sapiens), sequence (Q13133 whole entry, looked up, the tested form may be a part): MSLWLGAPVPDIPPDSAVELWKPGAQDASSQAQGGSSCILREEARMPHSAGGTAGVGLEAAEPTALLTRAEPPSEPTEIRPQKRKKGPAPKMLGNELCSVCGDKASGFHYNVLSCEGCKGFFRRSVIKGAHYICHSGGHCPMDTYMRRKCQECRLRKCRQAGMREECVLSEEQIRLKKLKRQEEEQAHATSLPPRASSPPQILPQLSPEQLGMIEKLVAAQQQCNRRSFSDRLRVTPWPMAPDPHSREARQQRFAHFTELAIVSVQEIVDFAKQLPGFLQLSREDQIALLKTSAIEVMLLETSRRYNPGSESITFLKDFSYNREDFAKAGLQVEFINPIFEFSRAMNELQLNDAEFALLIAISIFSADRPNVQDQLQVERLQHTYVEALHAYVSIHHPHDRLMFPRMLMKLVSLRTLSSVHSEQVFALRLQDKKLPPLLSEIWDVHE
How it was run: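 Chemical-induced reporter mRNA measured by RT-PCR with fluorescent labelling and capillary electrophoresis after 24 h dosing of transiently transfected HepG2 cells expressing exogenous NR-Gal4 chimeras; increases scored against DMSO baseline.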

[2] = target: Hepatocyte nuclear factor 4-alpha (Homo sapiens) (UniProt P41235); assay: ATG_HNF4a_TRANS: Attagene TRANS-FACTORIAL HepG2 Assay for human Hepatocyte Nuclear Factor 4 alpha (HNF4a) (AID 2282982; active = hit-call score of the fitted dose curve at least 0.9, where 1 is the maximum); settings: HepG2 HNF4a transactivation reporter, mRNA readout
Hepatocyte nuclear factor 4-alpha (Homo sapiens), sequence (P41235 whole entry, looked up): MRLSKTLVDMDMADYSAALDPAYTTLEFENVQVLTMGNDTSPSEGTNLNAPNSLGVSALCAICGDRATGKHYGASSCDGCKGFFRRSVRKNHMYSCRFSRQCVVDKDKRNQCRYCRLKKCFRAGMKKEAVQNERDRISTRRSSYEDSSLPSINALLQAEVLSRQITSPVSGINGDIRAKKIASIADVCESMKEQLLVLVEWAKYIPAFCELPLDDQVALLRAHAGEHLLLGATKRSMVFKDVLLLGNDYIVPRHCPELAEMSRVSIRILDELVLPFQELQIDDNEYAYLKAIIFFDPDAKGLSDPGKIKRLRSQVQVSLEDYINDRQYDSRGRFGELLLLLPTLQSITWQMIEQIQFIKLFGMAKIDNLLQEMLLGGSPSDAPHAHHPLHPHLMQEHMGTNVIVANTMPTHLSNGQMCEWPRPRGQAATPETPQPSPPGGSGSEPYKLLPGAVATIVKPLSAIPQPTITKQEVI
How it was run: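 Transfected HepG2 reporter cells are dosed for 24 h; reporter RNA is reverse-transcribed, amplified, fluorescently labelled and HpaI-digested before CE sizing. Positive-direction fit against DMSO.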

[3] = ATG_M_06_TRANS: Attagene TRANS-FACTORIAL HepG2 Assay for M06 Transcription Factor (Internal Marker) (AID 2282983; active = hit-call score of the fitted dose curve at least 0.9, where 1 is the maximum;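 note: reporter transcript level by RT-PCR then capillary electrophoresis fluorescence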); settings: HepG2 Attagene TRANS M06 internal marker reporter
How it was run: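 Cells: HepG2, transient multi-reporter transfection. Exposure: 24 h. Detection: RT-PCR, 6-FAM labelling, HpaI digestion (2 h, 37 °C), capillary electrophoresis. Baseline: DMSO.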

[4] = ATG_M_32_TRANS: Attagene TRANS-FACTORIAL HepG2 Assay for M32 Transcription Factor (Internal Marker) (AID 2282984; active = hit-call score of the fitted dose curve at least 0.9, where 1 is the maximum;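 note: transcript level of a background control reporter unit measured by RT-PCR and capillary electrophoresis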); settings: HepG2 Attagene TRANS M32 internal marker reporter
How it was run: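 Using transiently transfected HepG2 cells exposed to test chemicals for 24 h, reporter transcripts are converted to labelled cDNA fragments and quantified by capillary electrophoresis. DMSO defines the activity baseline.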

[5] = target: Nuclear receptor subfamily 4 group A member 2 (Homo sapiens) (UniProt P43354); assay: ATG_NURR1_TRANS: Attagene TRANS-FACTORIAL HepG2 Assay for human Nuclear Receptor Related Protein 1 (NURR1) (AID 2282985; active = hit-call score of the fitted dose curve at least 0.9, where 1 is the maximum); settings: HepG2 Attagene TRANS reporter, mRNA readout
Nuclear receptor subfamily 4 group A member 2 (Homo sapiens), sequence (P43354 whole entry, looked up): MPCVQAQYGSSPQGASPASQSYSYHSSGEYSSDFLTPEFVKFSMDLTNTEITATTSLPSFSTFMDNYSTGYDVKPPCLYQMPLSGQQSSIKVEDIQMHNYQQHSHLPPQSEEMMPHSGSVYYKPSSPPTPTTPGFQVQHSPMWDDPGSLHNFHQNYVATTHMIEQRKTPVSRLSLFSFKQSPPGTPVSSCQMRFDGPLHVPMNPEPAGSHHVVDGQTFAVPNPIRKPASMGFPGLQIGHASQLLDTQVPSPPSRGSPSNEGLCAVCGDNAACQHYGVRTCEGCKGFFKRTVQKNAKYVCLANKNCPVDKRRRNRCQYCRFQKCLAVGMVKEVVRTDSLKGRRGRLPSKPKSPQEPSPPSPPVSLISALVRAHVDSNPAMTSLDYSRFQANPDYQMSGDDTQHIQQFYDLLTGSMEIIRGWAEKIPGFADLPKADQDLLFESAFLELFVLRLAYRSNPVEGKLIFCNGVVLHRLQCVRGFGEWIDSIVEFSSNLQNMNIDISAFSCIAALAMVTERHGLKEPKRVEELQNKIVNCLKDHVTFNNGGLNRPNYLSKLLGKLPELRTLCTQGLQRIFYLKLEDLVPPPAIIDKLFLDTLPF
How it was run: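 Cells: HepG2, transiently transfected. Exposure: 24 h. Detection: fluorescence of labelled RT-PCR products separated by capillary electrophoresis; upward fit versus DMSO.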

[6] = target: Transcriptional activator Myb (Homo sapiens) (UniProt P10242); assay: ATG_Myb_CIS: Attagene CIS-FACTORIAL HepG2 Assay for human Myeloblastosis (Myb) Proto-Oncogene Transcription Factor (AID 2282986); settings: HepG2 Attagene CIS-FACTORIAL Myb reporter transcription; actives raise or lower the signal
Transcriptional activator Myb (Homo sapiens), sequence (P10242 whole entry, looked up): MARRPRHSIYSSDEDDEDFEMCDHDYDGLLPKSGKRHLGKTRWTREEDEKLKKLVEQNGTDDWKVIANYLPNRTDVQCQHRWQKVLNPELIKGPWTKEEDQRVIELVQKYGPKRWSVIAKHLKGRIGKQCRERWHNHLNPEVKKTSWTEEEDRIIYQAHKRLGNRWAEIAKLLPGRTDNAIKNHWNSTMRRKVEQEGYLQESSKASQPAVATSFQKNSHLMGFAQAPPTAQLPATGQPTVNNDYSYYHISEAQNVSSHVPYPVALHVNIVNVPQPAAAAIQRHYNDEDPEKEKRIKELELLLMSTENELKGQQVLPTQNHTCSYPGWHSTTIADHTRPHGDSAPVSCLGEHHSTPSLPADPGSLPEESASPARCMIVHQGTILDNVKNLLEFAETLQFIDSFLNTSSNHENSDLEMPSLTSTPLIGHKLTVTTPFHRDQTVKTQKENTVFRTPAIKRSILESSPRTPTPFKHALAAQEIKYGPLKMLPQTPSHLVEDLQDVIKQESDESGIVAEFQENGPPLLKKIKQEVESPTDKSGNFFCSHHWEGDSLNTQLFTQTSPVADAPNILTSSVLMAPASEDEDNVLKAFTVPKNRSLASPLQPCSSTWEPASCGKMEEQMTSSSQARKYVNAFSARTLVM
How it was run: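 Fluorescence signals from capillary electrophoresis of RT-PCR-amplified reporter cDNA give the read-out. Cells: HepG2 transfected with multiple cis-regulated reporter units. Exposure lasts 24 hours; DMSO defines baseline for gain or loss of signal.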

[7] = target: Nuclear respiratory factor 1 (Homo sapiens) (UniProt Q16656); assay: ATG_NRF1_CIS: Attagene CIS-FACTORIAL HepG2 Assay for human Nuclear Respiratory Factor 1 (NRF1) Orphan Gene (AID 2282987); settings: HepG2 NRF1 cis-element reporter, Attagene multiplex; actives raise or lower the signal
Nuclear respiratory factor 1 (Homo sapiens), sequence (Q16656 whole entry, looked up): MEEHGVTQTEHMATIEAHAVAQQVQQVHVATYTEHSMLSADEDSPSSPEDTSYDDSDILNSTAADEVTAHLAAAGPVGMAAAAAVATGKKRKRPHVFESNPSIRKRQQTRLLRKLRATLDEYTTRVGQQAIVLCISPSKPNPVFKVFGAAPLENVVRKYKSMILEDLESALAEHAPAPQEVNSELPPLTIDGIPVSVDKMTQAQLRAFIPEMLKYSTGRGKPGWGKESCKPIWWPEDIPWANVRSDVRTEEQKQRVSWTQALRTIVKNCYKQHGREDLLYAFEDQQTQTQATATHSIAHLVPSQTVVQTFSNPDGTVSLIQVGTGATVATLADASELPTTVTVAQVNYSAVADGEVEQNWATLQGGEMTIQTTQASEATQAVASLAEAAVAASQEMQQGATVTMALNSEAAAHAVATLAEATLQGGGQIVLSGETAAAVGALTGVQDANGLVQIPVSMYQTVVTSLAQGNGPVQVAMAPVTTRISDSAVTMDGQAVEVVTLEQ
How it was run: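 Transcriptional reporter readout, one component of a 52-endpoint multiplexed HepG2 panel. Exposure 24 h; mRNA detected via RT-PCR and fluorescent capillary electrophoresis; fitting in both directions against DMSO.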

[8] = ATG_NFI_CIS: Attagene CIS-FACTORIAL HepG2 Assay for human Nuclear Factor I (NFI) (AID 2282989); settings: HepG2 cis-regulatory reporter, NFI response element transcription; actives raise or lower the signal
How it was run: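 Reporter transcription driven by endogenous transcription factors in HepG2 cells; 24 h treatment. Quantitation by labelled RT-PCR fragments on capillary electrophoresis, gain- or loss-of-signal relative to DMSO.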

[9] = target: Myc proto-oncogene protein (Homo sapiens) (UniProt P01106); assay: ATG_Myc_CIS: Attagene CIS-FACTORIAL HepG2 Assay for human Myelocytomatosis (Myc) Proto-Oncogene Transcription Factor (AID 2282990); settings: HepG2, Attagene cis-reporter transcription factor activity; actives raise or lower the signal
Myc proto-oncogene protein (Homo sapiens), sequence (P01106 whole entry, looked up): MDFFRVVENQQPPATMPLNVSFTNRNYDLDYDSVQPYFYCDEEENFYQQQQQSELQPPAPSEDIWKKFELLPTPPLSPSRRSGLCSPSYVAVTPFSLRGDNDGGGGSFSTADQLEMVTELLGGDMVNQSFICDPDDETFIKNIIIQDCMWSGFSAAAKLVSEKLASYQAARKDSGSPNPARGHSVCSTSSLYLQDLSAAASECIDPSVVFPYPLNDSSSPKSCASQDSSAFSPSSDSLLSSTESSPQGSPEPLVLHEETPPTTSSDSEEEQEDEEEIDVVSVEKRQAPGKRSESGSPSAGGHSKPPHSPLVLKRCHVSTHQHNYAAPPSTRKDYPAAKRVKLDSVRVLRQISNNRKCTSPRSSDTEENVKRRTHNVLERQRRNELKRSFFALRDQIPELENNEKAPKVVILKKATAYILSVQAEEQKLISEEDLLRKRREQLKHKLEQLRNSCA
How it was run: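 HepG2, transient MRTU transfection (cis promoters, endogenous TFs); 24 h dosing; TriZol RNA → oligo(dT) RT → PCR → 6-FAM primer extension → HpaI cut → CE. Bidirectional fit vs DMSO.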

[10] = ATG_NRF2_ARE_CIS: Attagene CIS-FACTORIAL HepG2 Assay for human Nuclear Factor Erythroid 2 Related Factor 2 (NFR2) response to Antioxidant Response Elements (ARE) (AID 2282992); settings: HepG2 Attagene ARE/NRF2 reporter, transcription factor activity; actives raise or lower the signal;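 for AC50: reporter mRNA level measured by RT-PCR and capillary electrophoresis fluorescence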
How it was run: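 Transient MRTU transfection of HepG2; 24 h compound exposure; TriZol RNA, RT with oligo(dT), PCR, 6-FAM primer extension, HpaI cut, CE. Bidirectional fit vs DMSO.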

[11] = ATG_Oct_MLP_CIS: Attagene CIS-FACTORIAL HepG2 Assay for human Octamer-Binding Transcription Factor (Oct) (AID 2282993); settings: HepG2 Attagene cis-factorial Oct reporter, mRNA; actives raise or lower the signal
How it was run: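 Transfected HepG2 cells, 24 h treatment. Reporter mRNA quantified by RT-PCR–capillary electrophoresis; bidirectional fitting against DMSO.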

[12] = ATG_NF_kB_CIS: Attagene CIS-FACTORIAL HepG2 Assay for human Nuclear Factor Kappa B (NF-kB) (AID 2282991); settings: HepG2 Attagene cis-factorial NF-kB reporter mRNA; actives raise or lower the signal
How it was run: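 HepG2, transient multi-reporter transfection, cis promoter elements (endogenous TFs). 24 h exposure. Total RNA → RT → PCR → 6-FAM label → HpaI → CE. Gain/loss vs DMSO.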

[13] = target: Cellular tumor antigen p53 (Homo sapiens) (UniProt P04637); assay: ATG_p53_CIS: Attagene CIS-FACTORIAL HepG2 Assay for human p53 Transcription Factor (AID 2282994); settings: HepG2 p53 cis-element reporter, Attagene mRNA; actives raise or lower the signal
Cellular tumor antigen p53 (Homo sapiens), sequence (P04637 whole entry, looked up): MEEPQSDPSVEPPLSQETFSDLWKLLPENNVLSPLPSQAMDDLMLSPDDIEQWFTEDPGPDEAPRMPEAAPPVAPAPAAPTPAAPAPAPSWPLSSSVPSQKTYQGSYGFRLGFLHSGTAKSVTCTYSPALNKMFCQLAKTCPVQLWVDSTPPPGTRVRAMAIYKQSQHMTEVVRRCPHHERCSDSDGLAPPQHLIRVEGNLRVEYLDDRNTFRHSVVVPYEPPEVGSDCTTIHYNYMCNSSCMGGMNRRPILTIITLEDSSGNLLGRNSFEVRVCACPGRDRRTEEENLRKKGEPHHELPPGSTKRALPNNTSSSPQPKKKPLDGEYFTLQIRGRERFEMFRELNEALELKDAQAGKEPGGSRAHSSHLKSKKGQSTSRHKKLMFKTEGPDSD
How it was run: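 HepG2, transient MRTU transfection (cis promoter elements, endogenous TFs); 24 h dosing; RNA isolation, RT-PCR, 6-FAM primer extension, HpaI digest, CE fluorescence; bidirectional fit vs DMSO.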

[14] = BSK_3C_TissueFactor: BioMAP Diversity Plus: 3C Assay for Tissue Factor Biomarker Activity (AID 2282997); settings: BioMAP 3C HUVEC, tissue factor biomarker readout; actives raise or lower the signal
How it was run: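 Dosing of human umbilical vein endothelial cells preceded a 24 h incubation. Tissue Factor was then read by ELISA, with increases and decreases both scored relative to DMSO controls.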

[15] = BSK_3C_uPAR: BioMAP Diversity Plus: 3C Assay for Urokinase-type plasminogen activator receptor (uPAR) Biomarker Activity (AID 2282998); settings: BioMAP 3C HUVEC, uPAR biomarker ELISA; actives raise or lower the signal
How it was run: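 Readout: ELISA for surface uPAR. System: human umbilical vein endothelial primary cells, 24 h after chemical exposure. Analysis: bidirectional fit, DMSO baseline.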

[16] = BSK_4H_Eotaxin3: BioMAP Diversity Plus: 4H Assay for Eotaxin 3 Biomarker Activity (AID 2283000); settings: primary human endothelial cells (HUVEC); actives raise or lower the signal;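 note: CCL26 protein level quantified by ELISA in parallel with SRB cytotoxicity check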
How it was run: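 Human umbilical vein endothelial cells (BSK_4H system) dosed with test chemical; Eotaxin-3 (CCL26) measured by ELISA 24 h after dosing. Bidirectional curve fitting relative to DMSO negative control as baseline.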

[17] = target: Oxysterols receptor LXR-beta (Homo sapiens) (UniProt P55055); assay: ATG_LXRb_TRANS: Attagene TRANS-FACTORIAL HepG2 Assay for human Liver X Receptor beta (LXRb) (AID 2282981; active = hit-call score of the fitted dose curve at least 0.9, where 1 is the maximum); settings: HepG2 Attagene TRANS GAL4-LXRb reporter, mRNA
Oxysterols receptor LXR-beta (Homo sapiens), sequence (P55055 whole entry, looked up, the tested form may be a part): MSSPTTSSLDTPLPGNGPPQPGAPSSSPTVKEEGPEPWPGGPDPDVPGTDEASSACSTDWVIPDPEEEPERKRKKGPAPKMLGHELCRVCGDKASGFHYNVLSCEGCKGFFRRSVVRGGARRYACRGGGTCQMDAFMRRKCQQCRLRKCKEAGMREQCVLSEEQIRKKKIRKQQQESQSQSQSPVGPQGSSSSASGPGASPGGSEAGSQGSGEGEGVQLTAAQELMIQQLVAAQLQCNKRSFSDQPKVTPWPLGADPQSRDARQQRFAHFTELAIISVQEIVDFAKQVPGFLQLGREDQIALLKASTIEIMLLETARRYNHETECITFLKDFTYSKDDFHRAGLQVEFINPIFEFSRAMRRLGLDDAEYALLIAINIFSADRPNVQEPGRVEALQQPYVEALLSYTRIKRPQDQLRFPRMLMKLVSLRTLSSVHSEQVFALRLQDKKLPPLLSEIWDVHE
How it was run: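 Cells: HepG2, transiently transfected with GAL4-UAS reporter units plus LXRb-Gal4 fusion. Treatment: 24 h. Detection: reporter mRNA by RT-PCR, 6-FAM labelling, HpaI digestion, capillary electrophoresis.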

Measured: AC50

CCCCOCCOCCOCCOCCO
not listed: [12] | [13] | [14] | [15] | [16] | [17]
inactive: all other assays above

CCCCCCCCCCCCCCCCCC(=O)OCC(CC)CCCC (stereo unspecified)
not listed: [9] | [10] | [17]
inactive: all other assays above

c1cc(C(c2ccc(OCC3CO3)cc2)c2ccc(OCC3CO3)cc2)ccc1OCC1CO1 (stereo unspecified)
active: [7] 24 µM | [12] 100 µM | [11] 24.8 µM | [13] 11.8 µM
inactive: [17] | [2] | [3] | [4] | [5] | [6] | [9]

O=c1oc(=O)c2cc3c(=O)oc(=O)c3cc12
not listed: [1] | [6] | [13] | [14] | [15] | [16] | [17]
inactive: all other assays above

CC1CCC2CC1C2(C)C (stereo unspecified)
not listed: [1] | [3] | [4] | [5] | [14] | [15] | [16]
inactive: all other assays above

O=C(COc1ccc(Cl)cc1)N1CCN(Cc2ccc3c(c2)OCO3)CC1
active: [5] 67 µM | [10] 100 µM
inactive: [2] | [3] | [4] | [7] | [8] | [9] | [12] | [11]

O=C1O[C@@H]2[C@@H](O)[C@H](O)O[C@@H]2[C@H]1O
not listed: [1] | [4] | [5] | [9] | [14] | [15] | [16]
inactive: all other assays above

CC(C=O)Cc1ccc(C(C)C)cc1 (stereo unspecified)
not listed: [1] | [6] | [14] | [15] | [16] | [17]
inactive: all other assays above

O=C(O)Cc1cccc2ccccc12
not listed: [1] | [6] | [8] | [14] | [15] | [16] | [17]
inactive: all other assays above

Cc1ccc(C=O)s1
not listed: [2] | [3] | [5] | [14] | [15] | [16] | [17]
inactive: all other assays above

CCCCCCCCCCCCCCCC(=O)OC[C@H](O)[C@H]1OC(=O)C(O)=C1O
active: [10] 66.8 µM
not listed: [1] | [9] | [14] | [15] | [16]
inactive: all other assays above

Cc1ccc(S)cc1
active: [13] 65.1 µM
not listed: [1] | [5] | [9] | [14] | [15] | [16]
inactive: all other assays above

Fc1c(F)c(F)c(Br)c(F)c1F
not listed: [1] | [2] | [4] | [14] | [15] | [16]
inactive: all other assays above

O=C(O)c1ccc([N+](=O)[O-])cc1
not listed: [1] | [5]
inactive: all other assays above
